HIF-2a inh – blocks HIF-2a reporter activity; actives 0.72% (n = 360,000); AID 624352; 786-0 RCC cells HIF-2a reporter, luciferase luminescence, overnight; inhibition, % at 18.8 µM;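 active = inhibition of the luminescence signal of 40% or more relative to plate controls, in a single-dose primary screen at 18.75 µM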
Peg3 promoter – reduces Peg3 promoter-driven luciferase expression in HeLa | HeLa PEG-Prom luciferase reporter, luminescence, overnight | inhibition, % at 20 µM | actives 1.7% (n = 360,000) | AID 588405;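 active = inhibition of at least 50% at 20 µM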
KKLEB tox – counter-screen for CF NF-kB inhibitors: cytotoxicity | KKLEB CF airway cells viability, ATPlite luminescence, overnight; hits give low values; cells stimulated with P. aeruginosa culture filtrate | activity change (cytotoxicity), % at 5 µM | actives 0.36% (n = 360,000) | AID 602141;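 active = corrected activity change at or below -50% at 5 µM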
MITF TRPM1 inh – reduces MITF-dependent TRPM1 promoter luciferase signal. actives 0.83% (n = 330,000). inhibition, % at 12.5 µM. SK-MEL-5 TRPM1 promoter luciferase, 24 h;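 active = mean inhibition across replicates of 60% or more, whatever share of single replicates reaches that level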
CF NFkB block – cystic fibrosis NF-kB activation inhibition; KKLEB NF-kB-GFP reporter, PAF-induced, GFP fluorescence overnight; actives 0.86% (n = 360,000); inhibition, % at 5 µM;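 active = at least 50% inhibition at 5 µM, scaled per plate between neutral and stimulator controls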;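 also: PAF is a Pseudomonas aeruginosa culture filtrate used as stimulus; plate controls were PAF-stimulated DMSO wells for no effect and unstimulated DMSO wells for full effect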
CHOP inh – inhibitors of CHOP induction in ER stress response. CHO-K1 CHOP-promoter luciferase, tunicamycin-induced, 15-18 h. inhibition, % at 10 µM. actives 3.8% (n = 220,000);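 active = compounds that reduced the stress-induced luciferase reporter signal by more than about 70% of percent inhibition, limit read from the data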;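 also: 0% = tunicamycin plus vehicle and 100% = wells without tunicamycin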
The depositor's hits bear a star; / = not tested or not shown. Shown are actives, neighbours in structure and some others; about 4.3% of the full set was active somewhere.

SMILES	HIF-2a inh	Peg3 promoter	KKLEB tox	MITF TRPM1 inh	CF NFkB block	CHOP inh
CC1CCN(c2ccc3c(c2)S(=O)(=O)c2cccc(C(=O)NC4CCCCC4)c2C3=O)CC1	-63	-48	-16	/	-17	/
Cc1ccc(/C=N/NC(=O)c2cccc(S(=O)(=O)N3CCOCC3)c2)o1	5	110*	-2	-4	6	10
CC(CC(=O)N1CCc2ccccc21)S(=O)(=O)c1ccc2c(c1)NC(=O)CO2 (stereo unspecified)	-6	-21	4	-4	-14	/
Cc1nc(C(=O)Nc2ccccc2Cl)cc2c1[nH]c1ccccc12	-39	85*	-21	22	28	51
Cc1cc(=O)[nH]c2ccccc12	18	20	-7	6	4	-17
Cn1c(=O)c(=O)n(C)c2cc([N+](=O)[O-])c([N+](=O)[O-])cc21	16	8	-11	-1	-1	-39
COC1=C(OC)C(=O)c2ccccc2C1=O	/	/	/	/	/	-20
Cc1cc(=O)oc2cc(OCCSCCN3CCCCC3)ccc12	-25	-14	-9	-21	22	6
Cc1nn(Cc2ccccc2Cl)c2sc(C(=O)Nc3nccs3)cc12	13	18	1	1	1	84*
Cc1ccc(O)c(Cc2cc(C)cc(Cc3cc(C)ccc3O)c2O)c1	17	56*	6	/	21	/
O=C(COc1ccc2c(c1)CCC2)N1CCN(c2cccc(C(F)(F)F)c2)CC1	-57	-60	-6	7	-2	86*
COC(=O)C1=C(C(=O)OC)[C@@H]2N(C)c3ccc(OC)cc3[C@@]23C[C@@H](C(=O)OC)N(C(=O)c2ccc(Br)cc2)C3=N1	-9	79*	-5	2	55*	12
Cc1cc(Nc2cccc(F)c2)nc(-c2ccccc2O)n1	-92	-8	-16	5	-31	51
CC1(C)C(=O)OC(c2ccccc2)C(C)(C)C1=O (stereo unspecified)	12	10	-2	-5	10	10
CCOC(=O)c1c(CC(C)C)csc1/N=C/C1C(=O)CC(C)(C)CC1=O	6	2	1	8	18	72*
O=C(Cc1ccccc1)N/N=C/c1cc(Br)cs1	-144	-90	-2	-15	15	/
O=C(COC(=O)C1CC2C=CC1C2)Nc1ccc2c(c1)OC(F)(F)O2 (stereo unspecified)	-50	-10	-4	2	2	91*
O=C(c1ccc2oc(Cc3ccc(Cl)cc3)nc2c1)N1CCCCC1CCO (stereo unspecified)	-30	-21	22	-4	-19	/
COc1cccc(-c2nc(NCc3ccccc3)c3ccccc3n2)c1O	20	20	-21	12	0	/
O=C(c1cc(-c2ccc(Cl)cc2)on1)N1CCOCC1	-110	-144	3	-42	9	13
COC(=O)c1ccccc1NC(=O)CNCCc1ccc(OC)c(OC)c1	14	1	3	5	-5	/
CCOC(=O)c1ccc(NC(=O)CN(C)S(=O)(=O)c2ccc(Br)s2)cc1	20	11	1	-14	3	77*
COc1ccc(C(=O)COC(=O)c2ccc(OC)c(OC)c2)cc1OC	-4	-3	6	2	-3	75*
Nc1nc(Cl)cc(N2CCC(c3cc(-c4ccc(Cl)cc4Cl)n[nH]3)CC2)n1	24	38	10	30	-10	89*
CC(C)CC(N)c1csc(Nc2cnccn2)n1 (stereo unspecified)	13	25	-11	/	28	/
SMILES	HIF-2a inh	Peg3 promoter	KKLEB tox	MITF TRPM1 inh	CF NFkB block	CHOP inh
O=C(OCc1ccc(Br)cc1F)c1cc2ccccc2oc1=O	-16	-32	4	8	-10	/
CCOc1ccc(OCCC(=O)OCC(=O)N2CCN(S(=O)(=O)c3ccc(Cl)cc3)CC2)cc1	30	30	-13	38	84*	/
Cc1ccc(NC(=O)CCNC(=O)N2CC(=O)Nc3ccccc32)cc1Cl	5	0	-3	/	2	/
Cc1ccc2c(c1)[C@H]1[C@H](CO2)[C@H](c2ccccc2)[C@]2(C)C(=O)Nc3ccccc3C(=O)N12	26	28	-21	20	31	/
O=C1/C(=C/c2ccc(N3CCOCC3)o2)SC(=Nc2ccccc2)N1CCc1c[nH]c2ccccc12	93*	102*	-51*	55	-21	-20
COc1cccc(CNCCc2c[nH]c3ccccc23)c1OCc1ccc(F)cc1	9	105*	-6	49	0	54
COCCN(Cc1ccccc1)C(=O)C1CCN(C(=O)Nc2ccccc2)CC1	-10	0	-2	-7	0	/
CCc1ccc(/C=C2\SC(=S)N(CCC(=O)Nc3cc(C)on3)C2=O)cc1	82*	-1	0	39	-5	40
CN1CCN(C(=O)CCCN2C(=O)/C(=C/c3ccccc3)SC2=S)CC1	28	25	-6	-8	11	/
O=C(O)c1ccc(-c2nc(-c3ccccc3)c(-c3ccccc3)[nH]2)cc1	22	-4	-7	-2	30	27
CCC(C(=O)NCCCN1CCN(C)CC1)n1nc(C)n2c(cc3occc32)c1=O (stereo unspecified)	17	-6	14	-4	-13	/
Cc1nc2ccccc2c(N)c1C(=O)/C=C/c1ccccc1	-10	72*	-12	3	-14	/
COc1cc(/C=C/C(=O)Nc2nnc(CC(C)(C)C)s2)cc(OC)c1OC	7	12	-35	0	32	90*
O=C(Cn1ncc2c1-c1ccccc1OC2)N1CCN(Cc2ccc3c(c2)OCO3)CC1	7	16	11	5	-6	77*
Cc1cccc2cc3c(NC(=O)C(C)C)nn(C)c3nc12	11	30	2	10	3	37
CCCCCCn1c(=O)[nH]c2nc3cc(N)c(C)cc3nc2c1=O	-23	6	1	-5	-50	101*
CCOc1nc(Nc2ccc(F)cc2)nc(N2CCN(c3ccc(OC)cc3)CC2)n1	21	29	-8	-9	20	63
CC(C)CN1C(=S)SC(C)(C)C1n1oc(=O)n(-c2ccccc2)c1=O (stereo unspecified)	6	12	-13	-12	8	4
CCOC(=O)c1c(NC(=O)c2ccccc2Cl)sc2c1CCc1ccccc1-2	12	7	-2	12	-8	-33
COc1ccc(/C=C/C(=O)N(CC(C)C)CC(C)C)cc1Br	5	26	8	14	-8	84*
